Experimental data from PubChem BioAssay (NCI).
Compounds without any hit were thinned out: in the full panel of roughly 83,000, 20% have a hit.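 Each cell line was grown in a 96-well plate and treated with one concentration of compound for 48 hours. Values below 10 were considered active.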 Activity calls are given as the source filed them.

Test system: SF-539 CNS
Assay: NCI-60 one-dose screen, 48 h (100 = growth as untreated, 0 = no growth, -100 = all killed)
Conditions: 10 µM unless noted

| Structure (SMILES) | growth |
| --- | --- |
| COc1ccc(C2CC(c3ccc(OC)c(OC)c3)=NN2C(=O)c2cc(OC)c(OC)c(OC)c2)c(OC)c1 (stereo not given) | 64.4% (inactive) |
| CCOC(=O)c1c2c(c(C)n1Cc1ccc(OC)cc1)-c1nc(N)ncc1CC2 | 112% (inactive) |
| O=C1N(C2CCCCC2)C(=O)N1C1CCCCC1 | 26.5% (inactive) |
| O=c1ccn(C2OC(CO)C(O)C2F)c(=O)[nH]1 (stereo not given) | 103% (inactive) |
| CCCn1cnc2c1c(=O)n(CCCCC(C)=O)c(=O)n2C | 101% (inactive) |
| CCCCc1nc(Cl)c(CO)n1Cc1ccc(-c2ccccc2-c2nn[nH]n2)cc1 | 100% (inactive) |
| COc1ccc(C2CC(c3cccc(Nc4ccnc5cc(Cl)ccc45)c3)=NN2C=O)cc1 (stereo not given) | -1.14% (active) |
| O=c1c(O)cccn1CCCNCCCN(CCCn1cccc(O)c1=O)CCCn1cccc(O)c1=O | 108% (inactive) |
| COc1ccc2nc(-c3ccc(-n4cncc4-c4ccc(OC)c(N)c4)cc3)sc2c1 | 105% (inactive) |
| Cc1cc(NC(=O)Nc2cc(Cl)ccc2C)no1 | 94.1% (inactive) |
| O=C1NCN(c2ccccc2)C12CCN(CCCC(c1ccc(F)cc1)c1ccc(F)cc1)CC2 | 50.9% (inactive) |
| CCC(O)C(C)(C)C (stereo not given) | 113% (inactive) |
| COc1ncc(-c2ccc3nccc(C#CCN4CCN(S(C)(=O)=O)CC4)c3c2)cc1NS(=O)(=O)c1ccc(F)cc1F | -16.1% (active) |
| O=C(Nc1ccc(Cl)cc1)c1cc2c(cc1O)[nH]c1ccccc12 | 12.4% (inactive) |
| O=C1c2ccccc2C(=O)c2c1cccc2-n1nnc2ccccc21 | 112% (inactive) |
